# According to article PMC7862700, “An all-to-all approach to the identification of sequence-specific readers for epigenetic DNA modifications on cytosine”:
# Experiments:
# Experiment in all cases: DAPPL (digital affinity profiling via proximity ligation, sequencing); 10 mM Tris-HCl pH 7.5, 50 mM NaCl, 1 mM DTT, 4% glycerol, room temperature, 30 min; GST-TFs on glutathione beads, 16-mer random dsDNA library, 0.1% formaldehyde crosslink after washing; high values mean tight binding
# [1] = target: T1, FEV (Homo sapiens, UniProt Q99581 1-238); details: protein: recombinant; tags: N-terminal GST; dsDNA, one strand shown
# T1 sequence: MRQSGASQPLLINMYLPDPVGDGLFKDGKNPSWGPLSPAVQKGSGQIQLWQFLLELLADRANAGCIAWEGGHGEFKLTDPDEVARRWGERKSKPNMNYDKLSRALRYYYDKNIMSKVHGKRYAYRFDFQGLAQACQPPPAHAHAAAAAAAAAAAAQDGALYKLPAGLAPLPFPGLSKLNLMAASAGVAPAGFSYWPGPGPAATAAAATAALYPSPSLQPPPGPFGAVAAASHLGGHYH
# Summary of the method: (§1)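 Beads coated with glutathione captured GST-fused human transcription factors that had been expressed in yeast, and the factors were then given DNA barcodes and pooled with a tag-only sample. The pools were incubated with 200 nmole of a random double-stranded 16-mer DNA library in Tris/NaCl/DTT/glycerol buffer for 30 min at room temperature, washed, crosslinked with 0.1% formaldehyde and proximity-ligated with BsaI/T4 ligase at 37 °C for 1 h. PCR amplification and Illumina NextSeq500 sequencing came last. Binding signal is each hexamer's read frequency for a factor divided by its frequency for the tag-only sample.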
# [2] = target: ETV5 (Homo sapiens, UniProt P41161 1-510); details: protein: recombinant; tags: N-terminal GST; dsDNA, one strand shown
# Chain of ETV5 (P41161 whole entry): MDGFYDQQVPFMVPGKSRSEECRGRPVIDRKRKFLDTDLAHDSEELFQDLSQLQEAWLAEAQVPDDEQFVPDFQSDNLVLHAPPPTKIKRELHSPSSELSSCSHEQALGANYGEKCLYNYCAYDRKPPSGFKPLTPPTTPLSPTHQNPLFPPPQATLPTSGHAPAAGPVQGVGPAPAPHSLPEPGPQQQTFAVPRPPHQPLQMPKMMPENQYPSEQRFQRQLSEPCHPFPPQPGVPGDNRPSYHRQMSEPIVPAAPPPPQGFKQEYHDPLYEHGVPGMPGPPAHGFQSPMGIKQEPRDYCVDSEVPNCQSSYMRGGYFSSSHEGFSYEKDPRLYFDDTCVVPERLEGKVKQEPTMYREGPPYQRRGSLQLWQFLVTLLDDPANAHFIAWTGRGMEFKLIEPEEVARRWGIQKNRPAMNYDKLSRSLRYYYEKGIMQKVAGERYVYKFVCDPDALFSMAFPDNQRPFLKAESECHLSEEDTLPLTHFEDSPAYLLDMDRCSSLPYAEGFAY
# Summary of the method: as §1
# [3] = target: HSF1 (Homo sapiens, UniProt Q00613 1-529); details: protein: recombinant; tags: N-terminal GST; chain copies: 3; dsDNA, one strand shown
# Chain of HSF1 (Q00613 whole entry): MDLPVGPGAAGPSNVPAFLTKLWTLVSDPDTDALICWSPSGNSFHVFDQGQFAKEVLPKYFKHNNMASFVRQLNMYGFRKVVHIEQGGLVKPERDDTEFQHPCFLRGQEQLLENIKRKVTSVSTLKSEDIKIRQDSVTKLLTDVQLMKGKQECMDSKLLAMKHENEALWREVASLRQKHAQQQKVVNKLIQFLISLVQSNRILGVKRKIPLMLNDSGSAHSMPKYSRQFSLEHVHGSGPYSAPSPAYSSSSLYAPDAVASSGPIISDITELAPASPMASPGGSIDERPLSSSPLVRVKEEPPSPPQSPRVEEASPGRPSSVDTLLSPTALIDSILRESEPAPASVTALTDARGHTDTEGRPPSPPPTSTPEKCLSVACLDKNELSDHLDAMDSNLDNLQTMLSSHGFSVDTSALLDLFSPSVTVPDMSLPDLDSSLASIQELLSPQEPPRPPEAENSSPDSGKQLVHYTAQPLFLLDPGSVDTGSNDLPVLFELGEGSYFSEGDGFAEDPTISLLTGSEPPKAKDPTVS
# Summary of the method: as §1
# [4] = target: T2, SPIC (Homo sapiens, UniProt Q8N5J4 1-248); details: protein: recombinant; tags: N-terminal GST; dsDNA, one strand shown
# T2 sequence: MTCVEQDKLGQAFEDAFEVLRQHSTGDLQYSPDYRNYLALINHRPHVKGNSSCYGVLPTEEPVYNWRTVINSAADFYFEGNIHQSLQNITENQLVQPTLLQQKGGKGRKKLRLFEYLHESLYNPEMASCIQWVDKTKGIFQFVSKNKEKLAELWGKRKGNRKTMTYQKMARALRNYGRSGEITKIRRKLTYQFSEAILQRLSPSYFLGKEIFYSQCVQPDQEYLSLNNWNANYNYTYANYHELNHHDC
# Summary of the method: as §1
# [5] = target: ELF4 (Homo sapiens, UniProt Q99607 1-663); details: protein: recombinant; tags: N-terminal GST; dsDNA, one strand shown
# Chain of ELF4 (Q99607 whole entry): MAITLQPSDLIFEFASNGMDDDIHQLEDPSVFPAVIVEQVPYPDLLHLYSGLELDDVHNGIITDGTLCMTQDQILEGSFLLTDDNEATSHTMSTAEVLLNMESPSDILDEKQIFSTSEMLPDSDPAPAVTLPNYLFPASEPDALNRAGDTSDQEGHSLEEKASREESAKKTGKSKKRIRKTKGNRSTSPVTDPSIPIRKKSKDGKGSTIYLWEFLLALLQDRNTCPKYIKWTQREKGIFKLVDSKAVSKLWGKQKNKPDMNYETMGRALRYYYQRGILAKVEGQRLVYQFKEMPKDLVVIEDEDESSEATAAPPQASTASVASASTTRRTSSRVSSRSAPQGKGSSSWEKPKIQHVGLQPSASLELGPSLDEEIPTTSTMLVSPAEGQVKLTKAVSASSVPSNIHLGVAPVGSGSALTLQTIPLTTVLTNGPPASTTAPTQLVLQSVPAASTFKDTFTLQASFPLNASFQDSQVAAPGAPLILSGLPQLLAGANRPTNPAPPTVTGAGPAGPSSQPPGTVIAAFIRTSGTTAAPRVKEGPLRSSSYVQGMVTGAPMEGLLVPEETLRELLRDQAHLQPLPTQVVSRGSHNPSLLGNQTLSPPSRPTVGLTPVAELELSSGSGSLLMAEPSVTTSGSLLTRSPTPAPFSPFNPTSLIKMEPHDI
# Summary of the method: as §1
# [6] = target: T3, ELK4 (Homo sapiens, UniProt P28324-2 1-405); details: protein: recombinant; tags: N-terminal GST; dsDNA, one strand shown
# T3 sequence: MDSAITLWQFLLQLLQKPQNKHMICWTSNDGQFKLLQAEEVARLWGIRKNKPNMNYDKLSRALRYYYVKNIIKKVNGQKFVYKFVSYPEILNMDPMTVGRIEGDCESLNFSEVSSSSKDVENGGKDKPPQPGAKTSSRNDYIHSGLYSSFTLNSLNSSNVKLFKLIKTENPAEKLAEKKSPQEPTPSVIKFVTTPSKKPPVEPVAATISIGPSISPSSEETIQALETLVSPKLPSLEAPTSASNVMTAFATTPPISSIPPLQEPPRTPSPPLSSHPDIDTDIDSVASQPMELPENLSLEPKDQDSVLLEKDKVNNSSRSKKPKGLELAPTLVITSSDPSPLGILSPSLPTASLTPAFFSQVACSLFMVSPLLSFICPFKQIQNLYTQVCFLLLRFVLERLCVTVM
# Summary of the method: as §1
# [7] = target: T4, ETV2 (Homo sapiens, UniProt O00321 1-342); details: protein: recombinant; tags: N-terminal GST; dsDNA, one strand shown
# T4 sequence: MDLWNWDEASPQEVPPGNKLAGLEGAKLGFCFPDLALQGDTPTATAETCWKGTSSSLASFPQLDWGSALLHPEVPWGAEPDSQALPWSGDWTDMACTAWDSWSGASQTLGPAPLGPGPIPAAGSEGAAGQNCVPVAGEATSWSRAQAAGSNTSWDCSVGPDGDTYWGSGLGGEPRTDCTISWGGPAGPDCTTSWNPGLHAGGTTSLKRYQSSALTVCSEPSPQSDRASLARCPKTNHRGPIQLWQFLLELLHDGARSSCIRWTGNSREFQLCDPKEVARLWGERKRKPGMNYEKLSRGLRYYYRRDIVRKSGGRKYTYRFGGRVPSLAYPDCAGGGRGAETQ
# Summary of the method: as §1
# [8] = target: T5, ELF3 (Homo sapiens, UniProt P78545 1-371); details: protein: recombinant; tags: N-terminal GST; dsDNA, one strand shown
# T5 sequence: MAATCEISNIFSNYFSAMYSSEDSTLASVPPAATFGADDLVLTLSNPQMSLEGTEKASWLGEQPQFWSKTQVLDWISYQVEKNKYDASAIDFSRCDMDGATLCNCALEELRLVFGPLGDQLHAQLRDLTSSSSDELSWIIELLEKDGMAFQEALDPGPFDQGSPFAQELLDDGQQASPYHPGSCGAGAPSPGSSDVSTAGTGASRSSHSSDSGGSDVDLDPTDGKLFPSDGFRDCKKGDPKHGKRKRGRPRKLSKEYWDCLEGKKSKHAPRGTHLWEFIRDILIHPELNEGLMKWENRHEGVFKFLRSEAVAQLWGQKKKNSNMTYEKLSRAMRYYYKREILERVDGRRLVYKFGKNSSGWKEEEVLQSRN
# Summary of the method: as §1
# [9] = target: CRX (Homo sapiens, UniProt O43186 1-299); details: protein: recombinant; tags: N-terminal GST; dsDNA, one strand shown
# Chain of CRX (O43186 whole entry): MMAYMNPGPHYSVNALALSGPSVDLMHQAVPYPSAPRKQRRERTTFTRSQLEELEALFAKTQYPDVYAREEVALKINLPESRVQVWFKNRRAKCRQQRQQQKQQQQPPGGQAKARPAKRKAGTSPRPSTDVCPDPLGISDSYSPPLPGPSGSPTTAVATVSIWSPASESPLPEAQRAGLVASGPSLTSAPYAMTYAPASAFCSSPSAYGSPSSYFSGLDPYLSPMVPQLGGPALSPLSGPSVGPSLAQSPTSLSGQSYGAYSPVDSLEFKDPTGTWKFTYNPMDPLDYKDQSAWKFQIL
# Summary of the method: as §1
# [10] = target: ETV1 (Homo sapiens, UniProt P50549 1-477); details: protein: recombinant; tags: N-terminal GST; dsDNA, one strand shown
# Chain of ETV1 (P50549 whole entry): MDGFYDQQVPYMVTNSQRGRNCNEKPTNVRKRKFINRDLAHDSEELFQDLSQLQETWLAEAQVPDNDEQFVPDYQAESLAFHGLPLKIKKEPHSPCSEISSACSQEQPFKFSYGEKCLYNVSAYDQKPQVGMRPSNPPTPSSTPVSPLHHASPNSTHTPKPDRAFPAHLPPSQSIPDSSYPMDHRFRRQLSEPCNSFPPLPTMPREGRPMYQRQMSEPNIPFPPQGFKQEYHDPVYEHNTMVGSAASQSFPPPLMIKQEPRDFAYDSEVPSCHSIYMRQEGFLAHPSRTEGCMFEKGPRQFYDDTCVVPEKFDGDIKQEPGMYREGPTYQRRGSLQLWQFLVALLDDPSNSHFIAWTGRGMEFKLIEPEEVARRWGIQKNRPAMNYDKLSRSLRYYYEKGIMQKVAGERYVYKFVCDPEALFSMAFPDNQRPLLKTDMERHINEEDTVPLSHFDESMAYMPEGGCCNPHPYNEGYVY
# Summary of the method: as §1
# [11] = target: T6, ERF (Homo sapiens, UniProt P50548 1-548); details: protein: recombinant; tags: N-terminal GST; dsDNA, one strand shown
# T6 sequence: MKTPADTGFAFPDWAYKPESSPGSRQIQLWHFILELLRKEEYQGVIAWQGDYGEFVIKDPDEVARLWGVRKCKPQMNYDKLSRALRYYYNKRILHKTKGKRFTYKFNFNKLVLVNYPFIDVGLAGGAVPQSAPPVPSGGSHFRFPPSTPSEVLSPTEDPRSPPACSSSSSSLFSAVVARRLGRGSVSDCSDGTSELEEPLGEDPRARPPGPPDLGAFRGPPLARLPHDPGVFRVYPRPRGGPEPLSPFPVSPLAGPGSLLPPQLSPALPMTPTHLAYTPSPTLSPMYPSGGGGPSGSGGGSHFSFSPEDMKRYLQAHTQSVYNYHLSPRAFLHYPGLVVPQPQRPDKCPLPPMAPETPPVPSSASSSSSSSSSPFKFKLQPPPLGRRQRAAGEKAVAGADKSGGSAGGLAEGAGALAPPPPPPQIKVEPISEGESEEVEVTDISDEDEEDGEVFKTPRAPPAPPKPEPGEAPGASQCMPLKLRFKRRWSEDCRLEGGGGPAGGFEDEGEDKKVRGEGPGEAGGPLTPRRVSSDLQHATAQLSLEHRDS
# Summary of the method: as §1
# [12] = target: T7, ETV3L (Homo sapiens, UniProt Q6ZN32 1-361); details: protein: recombinant; tags: N-terminal GST; dsDNA, one strand shown
# T7 sequence: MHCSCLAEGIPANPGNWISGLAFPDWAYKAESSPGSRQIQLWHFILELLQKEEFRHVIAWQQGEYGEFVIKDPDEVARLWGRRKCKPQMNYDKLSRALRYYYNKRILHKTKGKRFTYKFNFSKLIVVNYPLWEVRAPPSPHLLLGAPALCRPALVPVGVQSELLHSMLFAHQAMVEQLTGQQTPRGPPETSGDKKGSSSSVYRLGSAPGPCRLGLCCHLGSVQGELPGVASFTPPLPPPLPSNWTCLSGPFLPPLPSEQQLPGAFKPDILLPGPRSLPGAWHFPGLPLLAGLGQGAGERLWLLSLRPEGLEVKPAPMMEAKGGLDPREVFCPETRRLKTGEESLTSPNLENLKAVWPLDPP
# Summary of the method: as §1
# [13] = target: T8, ETS2 (Homo sapiens, UniProt P15036 1-469); details: protein: recombinant; tags: N-terminal GST; dsDNA, one strand shown
# T8 sequence: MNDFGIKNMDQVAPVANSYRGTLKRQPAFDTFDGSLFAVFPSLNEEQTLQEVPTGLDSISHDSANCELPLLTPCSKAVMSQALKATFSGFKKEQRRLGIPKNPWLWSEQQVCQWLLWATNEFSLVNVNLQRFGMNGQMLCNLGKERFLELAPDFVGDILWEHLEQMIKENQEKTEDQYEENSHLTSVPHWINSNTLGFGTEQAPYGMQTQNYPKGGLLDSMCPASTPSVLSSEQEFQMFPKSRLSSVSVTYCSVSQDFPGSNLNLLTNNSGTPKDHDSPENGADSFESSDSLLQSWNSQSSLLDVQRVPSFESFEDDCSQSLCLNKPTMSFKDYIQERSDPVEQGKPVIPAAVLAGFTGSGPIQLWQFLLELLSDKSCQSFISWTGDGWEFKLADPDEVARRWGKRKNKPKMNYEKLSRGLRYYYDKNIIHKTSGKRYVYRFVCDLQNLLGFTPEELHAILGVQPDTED
# Summary of the method: as §1
# [14] = target: T9, SPDEF (Homo sapiens, UniProt O95238 1-335); details: protein: recombinant; tags: N-terminal GST; dsDNA, one strand shown
# T9 sequence: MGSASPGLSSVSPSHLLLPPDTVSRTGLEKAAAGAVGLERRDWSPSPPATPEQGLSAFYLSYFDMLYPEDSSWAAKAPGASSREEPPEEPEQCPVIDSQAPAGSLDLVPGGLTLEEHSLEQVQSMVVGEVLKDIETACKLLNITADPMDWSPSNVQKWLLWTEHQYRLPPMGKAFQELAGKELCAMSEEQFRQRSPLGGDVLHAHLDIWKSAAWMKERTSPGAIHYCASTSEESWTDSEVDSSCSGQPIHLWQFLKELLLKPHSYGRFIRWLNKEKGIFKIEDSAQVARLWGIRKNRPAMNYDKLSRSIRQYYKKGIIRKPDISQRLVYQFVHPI
# Summary of the method: as §1
# [15] = target: T10, ETV7 (Homo sapiens, UniProt Q9Y603 1-341); details: protein: recombinant; tags: N-terminal GST; dsDNA, one strand shown
# T10 sequence: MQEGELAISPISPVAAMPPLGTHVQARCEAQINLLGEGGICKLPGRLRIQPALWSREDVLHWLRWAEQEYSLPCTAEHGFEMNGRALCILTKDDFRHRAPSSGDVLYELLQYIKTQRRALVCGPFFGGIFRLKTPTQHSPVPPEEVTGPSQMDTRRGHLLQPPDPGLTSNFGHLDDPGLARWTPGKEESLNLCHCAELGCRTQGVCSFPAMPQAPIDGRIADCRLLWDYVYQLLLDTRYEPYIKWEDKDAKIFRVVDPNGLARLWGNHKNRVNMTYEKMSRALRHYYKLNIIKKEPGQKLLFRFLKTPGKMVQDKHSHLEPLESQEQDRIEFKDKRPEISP
# Summary of the method: as §1
# [16] = target: T11, ELF5 (Homo sapiens, UniProt Q9UKW6-2 1-255); details: protein: recombinant; tags: N-terminal GST; dsDNA, one strand shown
# T11 sequence: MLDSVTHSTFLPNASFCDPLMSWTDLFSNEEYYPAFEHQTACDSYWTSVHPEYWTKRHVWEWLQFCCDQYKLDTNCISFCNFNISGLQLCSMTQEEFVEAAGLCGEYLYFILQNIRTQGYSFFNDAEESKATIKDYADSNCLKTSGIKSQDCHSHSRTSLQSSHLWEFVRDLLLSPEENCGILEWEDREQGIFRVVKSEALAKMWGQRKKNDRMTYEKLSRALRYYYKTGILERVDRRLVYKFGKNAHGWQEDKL
# Summary of the method: as §1
# [17] = target: T12, ETV3 (Homo sapiens, UniProt P41162-2 1-143); details: protein: recombinant; tags: N-terminal GST; dsDNA, one strand shown
# T12 sequence: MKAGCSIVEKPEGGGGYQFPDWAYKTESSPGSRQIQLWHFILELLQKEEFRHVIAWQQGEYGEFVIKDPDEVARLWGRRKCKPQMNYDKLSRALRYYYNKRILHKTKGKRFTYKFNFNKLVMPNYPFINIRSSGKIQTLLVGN
# Summary of the method: as §1
# [18] = target: ETV6 (Homo sapiens, UniProt P41212 1-452); details: protein: recombinant; tags: N-terminal GST; dsDNA, one strand shown
# Chain of ETV6 (P41212 whole entry): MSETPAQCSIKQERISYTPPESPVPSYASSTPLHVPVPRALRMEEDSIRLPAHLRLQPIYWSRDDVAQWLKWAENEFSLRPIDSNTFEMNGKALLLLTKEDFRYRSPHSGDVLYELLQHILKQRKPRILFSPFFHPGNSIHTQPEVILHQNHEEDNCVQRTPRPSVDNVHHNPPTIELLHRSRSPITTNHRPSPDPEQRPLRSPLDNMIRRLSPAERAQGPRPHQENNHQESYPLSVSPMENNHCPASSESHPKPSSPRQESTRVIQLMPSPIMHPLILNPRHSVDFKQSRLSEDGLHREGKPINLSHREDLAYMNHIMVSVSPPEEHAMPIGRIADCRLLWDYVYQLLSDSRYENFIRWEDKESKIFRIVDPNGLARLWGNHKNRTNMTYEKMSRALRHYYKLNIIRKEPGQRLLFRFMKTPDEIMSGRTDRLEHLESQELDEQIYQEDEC
# Summary of the method: as §1
sequence,measurement,setting,value
TACGCA,binding signal,[1],"1.16 fold enrichment (6-mer frequency, TF over GST control)"
same,binding signal,[2],"1.21 fold enrichment (6-mer frequency, TF over GST control)"
same,binding signal,[3],"1.06 fold enrichment (6-mer frequency, TF over GST control)"
same,binding signal,[4],"1.16 fold enrichment (6-mer frequency, TF over GST control)"
same,binding signal,[5],"1.23 fold enrichment (6-mer frequency, TF over GST control)"
same,binding signal,[6],"1.12 fold enrichment (6-mer frequency, TF over GST control)"
same,binding signal,[7],"1.15 fold enrichment (6-mer frequency, TF over GST control)"
same,binding signal,[8],"1.19 fold enrichment (6-mer frequency, TF over GST control)"
same,binding signal,[9],"1.21 fold enrichment (6-mer frequency, TF over GST control)"
same,binding signal,[10],"1.25 fold enrichment (6-mer frequency, TF over GST control)"
same,binding signal,[11],"1.28 fold enrichment (6-mer frequency, TF over GST control)"
same,binding signal,[12],"1.12 fold enrichment (6-mer frequency, TF over GST control)"
same,binding signal,[13],"1.2 fold enrichment (6-mer frequency, TF over GST control)"
same,binding signal,[14],"1.16 fold enrichment (6-mer frequency, TF over GST control)"
same,binding signal,[15],"1.12 fold enrichment (6-mer frequency, TF over GST control)"
same,binding signal,[16],"1.11 fold enrichment (6-mer frequency, TF over GST control)"
same,binding signal,[17],"1.1 fold enrichment (6-mer frequency, TF over GST control)"
same,binding signal,[18],"1.18 fold enrichment (6-mer frequency, TF over GST control)"
